Data reported in PubChem BioAssay.
The source made the active and inactive calls.

Columns and labels:
[1] = adipocyte viability effects, profiling panel, cell-based, 3T3-L1 adipocytes, calcein-AM fluorescence, 48 h, basal (AID 1163); settings: 3T3-L1 adipocytes viability, higher = more signal
[2] = HepG2 cell viability effects, profiling panel, calcein-AM fluorescence, 48 h, basal (AID 1164); settings: higher = more signal
[3] = MM1S cell viability effects, profiling panel, calcein-AM fluorescence, 48 h, basal (AID 1165); settings: higher = more signal;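 note: viability of MM1S multiple myeloma cells under basal unstimulated conditions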
[4] = basal RPMI8226 viability, no added stimulus, profiling panel, cell-based, calcein-AM fluorescence, 48 h, PK04 Diversity Set (AID 1166); settings: RPMI8226 myeloma viability, higher = more signal;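 note: cells grown under basal conditions without added stimulus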
[5] = basal HepG2 mitochondrial membrane potential changes, profiling panel, cell-based, JC-1 fluorescence, 24 h, 100 nL compound (AID 1167); settings: higher = more signal
[6] = basal 3T3-L1 adipocyte mitochondrial potential changes, profiling panel, cell-based, JC-1 fluorescence, 3T3-L1 adipocytes, 24 h, 100 nL compound (AID 1168); settings: JC-1 mitochondrial fluorescence, higher = more signal, called active from +8 up or from −8 down
[7] = basal RPMI8226 mitochondrial membrane potential changes, profiling panel, cell-based, JC-1 fluorescence, 24 h, 100 nL compound (AID 1169); settings: RPMI8226 myeloma, JC-1 mitochondrial potential fluorescence, higher = more signal
[8] = basal MM1S mitochondrial membrane potential changes, profiling panel, cell-based, JC-1 fluorescence, 24 h, 100 nL compound (AID 1170); settings: higher = more signal
[9] = A549 lung cancer cell viability effects, profiling panel, resazurin fluorescence, 24 h, PK04 Diversity Set (AID 1171); settings: higher = more signal, called active from +8 up or from −8 down
[10] = HepG2 liver cancer cell viability effects, profiling panel, resazurin fluorescence, 24 h, PK04 Diversity Set (AID 1172); settings: higher = more signal
[11] = basal S. cerevisiae growth modulation, no modifier, primary screen, OD600, strain BY4716, 24 h, basal condition (AID 1173); settings: OD600, 24 h, higher = more signal, called active from +8 up or from −8 down
[12] = MM1S myeloma cell viability, profiling panel, resazurin fluorescence, basal, 24 h, PK04 Diversity Set (AID 1174); settings: higher = more signal, called active from +8 up or from −8 down;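 note: MM1S multiple myeloma cell line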
[13] = target: Dihydroorotate dehydrogenase (quinone), mitochondrial (Plasmodium falciparum (isolate 3D7)) (UniProt Q08210); test: PfDHODH enzyme inhibitors, primary screen, biochemical, C-terminal His tag, absorbance 600 nm (AID 1175); settings: DCIP absorbance 600 nm, higher = more signal, called active from +8 up or from −8 down;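 note: recombinant parasite enzyme with a five histidine tag at its C terminus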
Dihydroorotate dehydrogenase (quinone), mitochondrial (Plasmodium falciparum (isolate 3D7)), sequence (Q08210 whole entry, looked up): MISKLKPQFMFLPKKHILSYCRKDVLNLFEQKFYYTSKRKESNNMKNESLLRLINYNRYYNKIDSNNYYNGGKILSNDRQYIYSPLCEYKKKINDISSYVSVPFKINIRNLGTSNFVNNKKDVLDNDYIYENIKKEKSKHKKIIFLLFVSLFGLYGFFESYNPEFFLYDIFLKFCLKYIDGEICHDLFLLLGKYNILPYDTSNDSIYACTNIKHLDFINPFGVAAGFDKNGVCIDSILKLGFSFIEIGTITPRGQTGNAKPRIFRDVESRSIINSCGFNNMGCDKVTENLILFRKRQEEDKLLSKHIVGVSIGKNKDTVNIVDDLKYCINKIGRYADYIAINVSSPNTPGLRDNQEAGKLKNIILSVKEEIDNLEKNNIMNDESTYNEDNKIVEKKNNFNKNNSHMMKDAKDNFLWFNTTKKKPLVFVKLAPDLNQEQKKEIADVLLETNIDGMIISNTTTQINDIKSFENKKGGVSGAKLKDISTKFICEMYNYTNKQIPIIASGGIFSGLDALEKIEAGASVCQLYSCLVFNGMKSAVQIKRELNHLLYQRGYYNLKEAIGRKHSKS

[14] = S. cerevisiae RM11-1a growth modifiers, primary screen, strain RM11-1a, OD600, basal, 24 h (AID 1177); settings: OD600, 24 h, higher = more signal, called active from +8 up or from −8 down;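 note: cultures grown under basal conditions with no added stressor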
[15] = E. coli acrAB mutant growth effects, primary screen, E. coli filamentation inducers, strain DRC39, OD650, 24 h (AID 1178); settings: higher = more signal, called active from +8 up or from −8 down;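 note: growth measured as culture turbidity by optical density at 650 nm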
[16] = E. coli acrAB mutant growth effects, primary screen, E. coli filamentation inducers, strain DRC39, OD650, 48 h (AID 1179);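 note: screen aims at cell division blockers that make cells filament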; settings: E. coli DRC39 delta-acrAB growth, higher = more signal, called active from +8 up or from −8 down
[17] = RPMI8226 myeloma cell viability, profiling panel, resazurin fluorescence, basal, 24 h, PK04 Diversity Set (AID 1180); settings: higher = more signal;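 note: RPMI8826 multiple myeloma cell line at 5000 cells per well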
[18] = target: E3 ubiquitin-protein ligase XIAP (Homo sapiens) (UniProt P98170); test: XIAP binders, primary screen, biophysical, small-molecule microarray, fluorescence 635 nm (AID 1181); settings: small-molecule microarray binding, higher = more signal;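 note: score merges 667 nm emission and signal to noise over triplicate slides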
E3 ubiquitin-protein ligase XIAP (Homo sapiens), sequence (P98170 whole entry, looked up): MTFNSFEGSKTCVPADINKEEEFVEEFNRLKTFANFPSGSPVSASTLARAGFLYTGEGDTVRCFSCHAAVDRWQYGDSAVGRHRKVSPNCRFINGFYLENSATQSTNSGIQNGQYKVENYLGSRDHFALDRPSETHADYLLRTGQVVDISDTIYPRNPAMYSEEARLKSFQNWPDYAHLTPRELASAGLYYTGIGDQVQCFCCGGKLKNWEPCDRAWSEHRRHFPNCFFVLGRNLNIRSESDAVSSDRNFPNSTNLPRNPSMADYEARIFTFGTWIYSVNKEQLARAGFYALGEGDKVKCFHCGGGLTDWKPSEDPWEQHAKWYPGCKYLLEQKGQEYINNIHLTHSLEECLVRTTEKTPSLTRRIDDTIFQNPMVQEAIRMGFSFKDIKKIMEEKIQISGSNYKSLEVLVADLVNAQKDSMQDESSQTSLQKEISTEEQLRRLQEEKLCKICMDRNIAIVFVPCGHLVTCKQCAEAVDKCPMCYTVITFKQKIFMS

[19] = system: XIP peptide (Xip251-270) binding; test: small-molecule binders of XIP peptide, primary screen, biochemical, small-molecule microarray, fluorescence 635/667 nm, 0.1 µg/mL protein (AID 1182); settings: fluorescent protein binding, 635 nm, higher = more signal, called active from +8 up or from −8 down
XIP peptide (Xip251-270) = test: small-molecule binders of XIP peptide, primary screen, biochemical, small-molecule microarray, fluorescence 635/667 nm, 0.5 µg/mL protein (AID 1183); settings: small-molecule microarray binding, fluorescence 635 nm; higher = more signal

SMILES	z-score [1]	z-score [2]	z-score [3]	z-score [4]	z-score [5]	z-score [6]	z-score [7]	z-score [8]	z-score [9]	z-score [10]	z-score [11]	z-score [12]	composite z-score [13]	z-score [14]	z-score [15]	z-score [16]	z-score [17]	composite z-score [18]	composite z-score [19]	composite z-score (XIP peptide (Xip251-270))
C=C(CCCC)/C(=C/C[C@H](OC(=O)c1ccncc1)c1ccc(CO)o1)c1cnc2ccccc2c1	0.87	-0.76	-2.31	0.117	0.265	1.03 (inactive)	0.519	-0.656	0.274 (inactive)	0.921	-1.7 (inactive)	0.511 (inactive)	-6.96 (inactive)	-0.716 (inactive)	1.67 (inactive)	1.01 (inactive)	0.874	-0.105	0.291 (inactive)	0.413
CN(C)CCCC[C@@H]1NC(=O)[C@@H]2C[C@H](C(=O)NCCCCCNC(=O)CS)[C@H](c3cccc(OCCO)c3)N2C1=O	1.56	-1.33	-0.669	-0.348	0.902	0.533 (inactive)	0.526	0.249	-0.42 (inactive)	-0.0484	-1.86 (inactive)	0.78 (inactive)	-1.83 (inactive)	-2.53 (inactive)	0.431 (inactive)	-0.248 (inactive)	0.608	-0.135	0.62 (inactive)	-0.351
COC(=O)C1=CC(CCCO)=CC(C2CC2)N(Cc2cc3c(cc2Br)OCO3)C=C1C(=O)OC (stereo not given)	1.19	0.489	0.0635	0.627	1.1	0.857 (inactive)	-0.147	1.28	0.565 (inactive)	0.365	-1.81 (inactive)	1.06 (inactive)	-0.509 (inactive)	-0.847 (inactive)	0.489 (inactive)	-0.0093 (inactive)	1.45	0.295	1.68 (inactive)	0.0315
COCCCNC(=O)[C@@]1(Cc2ccccc2CN=[N+]=[N-])COC(c2ccc(OCCCO)cc2)=N1	1.08	0.501	-2.46	-0.77	0.287	1.33 (inactive)	-0.724	-0.376	0.616 (inactive)	1.8	-1.66 (inactive)	0.0645 (inactive)	-0.49 (inactive)	0.493 (inactive)	2 (inactive)	1.61 (inactive)	0.693	-0.0525	1.94 (inactive)	0.866
COC(=O)C(CC#Cc1ccc2c(c1)[C@]1(C(=O)N2)[C@H](c2ccccc2OCCO)N2[C@H](c3ccccc3)[C@H](c3ccccc3)OC(=O)[C@H]2[C@@H]1C(=O)N1CCCCCCC1)C(=O)OC	1.89	-0.0172	0.578	-0.576	0.87	-0.239 (inactive)	-0.395	-1.32	1.9 (inactive)	0.0437	1.31 (inactive)	1.19 (inactive)	-2.8 (inactive)	1.23 (inactive)	0.723 (inactive)	-0.34 (inactive)	1.17	1.72	6.51 (inactive)	0.937
CC(C)(C)OC(=O)CC[C@@]12N=C(c3ccc(OCCCO)cc3)O[C@@H]1c1ccccc1CN(Cc1ccccc1)C2=O	1.52	-1.46	-3.12	-4.06	0.528	0.547 (inactive)	-1.2	-1.07	-0.624 (inactive)	-0.232	1.13 (inactive)	-3.4 (inactive)	0.714 (inactive)	3.15 (inactive)	1.21 (inactive)	0.199 (inactive)	-2.12	0.286	-0.127 (inactive)	0.687
COc1ccc([Si](C)(C)[C@@H]2[C@@H](CCn3cc(CCO)nn3)O[C@]3(C(=O)N(Cc4ccc(N5C(=O)c6cccc7cccc5c67)cc4)c4ccccc43)[C@H]2C)cc1	1.91	-4.48	-2.68	-4.34	1.75	2.83 (inactive)	-1.04	-1.78	-2.38 (inactive)	-1.3	-0.456 (inactive)	-5.44 (inactive)	0.0498 (inactive)	0.643 (inactive)	2.2 (inactive)	1.02 (inactive)	-4.14	0.0159	0.437 (inactive)	0.739
COC(=O)C(CC#Cc1ccc2c(c1)[C@]1(C(=O)N2)[C@H](C(=O)O)[C@H]2C(=O)O[C@H](c3ccccc3)[C@H](c3ccccc3)N2[C@@H]1c1ccc(OCCO)cc1)C(=O)OC	0.313	1.27	-2.5	-3.54	-0.532	0.587 (inactive)	-0.746	0.171	0.7 (inactive)	0.821	-0.842 (inactive)	1.22 (inactive)	-15.4 (active)	0.338 (inactive)	1.6 (inactive)	1.72 (inactive)	-2.37	-0.207	1.68 (inactive)	0.836
COc1ccc([Si](C)(C)[C@H]2[C@H](CC(=O)N(CCO)Cc3ccccc3)O[C@@]3(C(=O)N(Cc4cccc(N5C(=O)COc6ccccc65)c4)c4ccccc43)[C@@H]2C)cc1	0.446	-0.647	-0.945	-2.66	0.502	1.2 (inactive)	-0.943	-0.397	-0.899 (inactive)	0.0785	0.337 (inactive)	-1.48 (inactive)	-0.149 (inactive)	2.62 (inactive)	2.07 (inactive)	2.13 (inactive)	-2.97	0.0727	1.65 (inactive)	0.727
COCCCNC(=O)[C@@]1(C)c2ccccc2C(=O)N(Cc2cc(F)cc(C(F)(F)F)c2)[C@H]1c1ccc(CO)cc1	0.604	-0.176	0.534	-0.0765	1.32	0.0832 (inactive)	-0.69	0.659	0.914 (inactive)	-0.0724	0.416 (inactive)	1.09 (inactive)	0.408 (inactive)	1.35 (inactive)	1.04 (inactive)	0.359 (inactive)	1.31	2.62	-0.268 (inactive)	-1.16
C=C[C@H](OC)[C@@H](OC(=O)Nc1ccc(OC)cc1)c1ccc(OC)c(O)c1	0.922	-0.737	0.478	0.294	-0.638	1.02 (inactive)	0.756	0.206	0.304 (inactive)	0.895	-1.01 (inactive)	1.12 (inactive)	0.465 (inactive)	0.0923 (inactive)	1.89 (inactive)	1.29 (inactive)	1.15	0.0073	1.11 (inactive)	-1.18
CC(C)N1CC=CC23O[C@@H]4/C=C\CCCOC(=O)C4[C@H]2C(=O)N(CCCO)[C@@H]3C1=O (stereo not given in full)	0.834	0.152	0.827	0.311	0.795	0.32 (inactive)	0.747	0.789	0.817 (inactive)	0.129	0.11 (inactive)	0.791 (inactive)	-0.506 (inactive)	1.05 (inactive)	1.36 (inactive)	1.25 (inactive)	1.78	0.0126	0.015 (inactive)	-0.556
C=C(C1=CCN(S(=O)(=O)c2ccc(C)cc2)C1)[C@@H](OC(C)=O)[C@@H]1CCCN1S(=O)(=O)c1ccccc1[N+](=O)[O-]	1.9	-3.37	-3.21	-4.14	1.04	0.496 (inactive)	-1.21	-2.86	0.0974 (inactive)	0.174	-0.372 (inactive)	-7.03 (inactive)	1 (inactive)	1.39 (inactive)	2.93 (inactive)	1.38 (inactive)	-4.54	-0.301	0.698 (inactive)	-0.737
CC(CO)N1C(=O)[C@@H]2C3C(=O)OCCC/C=C\[C@H]3OC23C=CCN(Cc2ccccc2)C(=O)[C@@H]13 (stereo not given in full)	-0.154	0.547	2.05	-0.172	0.797	1.86 (inactive)	-0.0742	0.322	0.754 (inactive)	0.918	-0.703 (inactive)	0.462 (inactive)	-0.761 (inactive)	-0.985 (inactive)	1.6 (inactive)	1.97 (inactive)	0.526	-0.0333	-0.554 (inactive)	-0.736
C=C(COC)C(=O)CC[C@@H](OC(=O)c1ccccc1-c1ccccc1C(=O)O)c1cccc(OCCO)c1	0.649	-0.441	-1.99	-1.43	0.0537	0.469 (inactive)	-0.0226	1.4	1.2 (inactive)	0.417	-0.749 (inactive)	0.0335 (inactive)	-0.733 (inactive)	0.291 (inactive)	1.16 (inactive)	0.755 (inactive)	0.458	0.109	0.43 (inactive)	-0.29
C=C(COC)/C(=C/C[C@H](OC(C)=O)c1cccc(OCCO)c1)c1cc(C(=O)OC)ccc1OC	0.81	-2.15	0.0939	-1.1	0.616	1.88 (inactive)	-0.252	0.471	-1.03 (inactive)	-0.231	-17.6 (active)	0.975 (inactive)	-9.35 (active)	-21.4 (active)	1.24 (inactive)	0.802 (inactive)	0.59	0.0077	0.876 (inactive)	0.876
COCCCNC(=O)[C@@]1(CCS(=O)(=O)c2ccccc2)N=C(c2ccc(OCCCO)cc2)O[C@H]1c1ccccc1CN=[N+]=[N-]	2.66	-0.0301	0.872	-0.532	1.02	0.164 (inactive)	-0.866	0.175	0.0658 (inactive)	-0.404	-0.938 (inactive)	1.21 (inactive)	-1.02 (inactive)	-1.49 (inactive)	1.4 (inactive)	0.502 (inactive)	0.846	0.0871	0.901 (inactive)	0.67
C[C@@H](OCc1ccccc1)C1NC(=O)[C@@]23C(=O)N[C@@H](Cc4ccccc4)C2[C@H](C)[C@@]2(C)O[C@H]2C3/C=C/C/C=C\CNC(=O)[C@@H]2CCCN2C1=O (stereo not given in full)	0.812	0.11	-1.11	-0.722	2.87	0.566 (inactive)	0.0782	1.19	1.46 (inactive)	0.432	-1.9 (inactive)	0.556 (inactive)	-0.0867 (inactive)	-0.421 (inactive)	2.53 (inactive)	1.66 (inactive)	0.685	0.176	0.187 (inactive)	-1.05
